Screening results from PubChem BioAssay.
Shown is part of a subset that was picked to be rich in hits.
Ba CapD inh – CapD enzyme inhibition; purified CapD enzyme, fluorescence intensity read-out; active compounds read low; z-score (concentration not given with the values); actives 0.23% (n = 140,000); AID 492967; in the data active means z-score mostly below about -2.9, no sharp cut-off; inactive means mostly above about -1.9
A number is an active result; n = inactive.

SMILES | Ba CapD inh
NC(CO)C(=O)NNCc1ccc(O)c(O)c1O (configuration not stated) | n
CC(C(=O)NCc1ccc(F)cc1)n1sc2ccccc2c1=O (configuration not stated) | n
CC(=O)N(C(C)=O)S(=O)(=O)c1ccc(N=NN(C)C)cc1 | -5.1
CN1C(=O)/C(=C\c2ccccc2)Sc2ccc(C(=O)NCc3cccs3)cc21 | -6.91
O=C(CSc1nnc(-c2ccco2)c(-c2ccco2)n1)Nc1ccc(C(=O)O)cc1 | -11
CC(=O)n1c(=O)c2ccccc2c(=O)n1-c1ccccc1 | -4.74
CC(C)OC(=O)c1ccc(-c2ccc(/C=C3\C(=O)N(c4ccc(S(N)(=O)=O)cc4)N=C3C(F)(F)F)o2)cc1 | n
NC1=Nc2cc(C(=O)O)ccc2Sc2ccccc21 | n
O=C(Nc1cccnc1)c1ccc(NC(=O)C2OCCc3ccccc32)cc1 (configuration not stated) | n
Cn1c2c(c(=O)n(C)c1=O)C(c1ccc(O)c(O)c1)C1=C(N2)c2ccccc2C1=O (configuration not stated) | n
Brc1ccccc1[C@@H]1Nc2ccccc2[C@@H]2C=CC[C@@H]21 | n
Cc1sc2ncnc(NCCc3ccc4c(c3)OCCO4)c2c1C | n
CN1/C(=C/C=N/O)C(C)(C)c2ccccc21 | n
COC(=O)c1ccc([C@@H]2Nc3c(C)cccc3[C@@H]3C=CC[C@@H]32)cc1 | n
O=C(O)c1ccc(Br)o1 | n
CCOC(=O)c1c(C)cc(C)[nH]c1=O | n
COc1ccc(C(CCN)C(C)C)cc1 (configuration not stated) | n
CC1=NN(c2ccccc2)C(=O)/C1=C/c1cn(CC(O)CN2CCCCC2)c2ccccc12 (configuration not stated) | -4.8
O=C(Nc1cc(Cl)ccc1Oc1ccc(Br)c2ccccc12)c1cc(I)cc(I)c1O | n
CN(C)CCOC(=O)c1ccc2[nH]c3c(c2c1)CSCC3 | n
CCNC(=O)N1CCC(c2nnc(-c3ccc(F)cc3)o2)CC1 | n
CCc1ccc(NS(=O)(=O)c2ccc3[nH]cc(C(=O)N(CC)CC)c(=O)c3c2)cc1 | n
Cc1nnsc1C(=O)N1CCC(O)(c2ccc(Cl)cc2)CC1 | n
Cc1cccc(/C=C2\Sc3ccc(C(=O)NCCC(C)C)cc3N(C)C2=O)c1 | n
COc1ccc2nc(N3CCCC3)sc2c1 | n
SMILES | Ba CapD inh
CCCCN1CCCc2cc(CN(Cc3ccco3)C(=S)Nc3ccc(Cl)cc3OC)ccc21 | n
CCOC(=O)c1c(C)cc(C)[nH]c1=S | -4.85
Cc1cccc(/C=C2\Sc3ccc(C(=O)NC(C)C)cc3N(C)C2=O)c1 | n
O=S1(=O)NC(=NC2CC2)c2ccccc21 | n
COC(=O)C(C(=O)OC)C(Nc1ccccc1)c1ccccc1 (configuration not stated) | -7.1
COc1ccc(C(=O)N2CCN(Cc3ccc(OC)c(OC)c3OC)CC2)cc1 | n
COc1c(C#N)sc2ccccc12 | n
CN1/C(=C\C=Nc2cccc(C(=O)O)c2)C(C)(C)c2ccccc21 | n
CCC(=S)/C=C1\Sc2ccc(OC)cc2N1CC | n
CC(=O)Nc1cccc(F)c1C(=O)O | n
CC(=O)Oc1ccc(C2Nc3ccc(C(C)=O)cc3C3C=CCC32)c(OC(C)=O)c1 (configuration not stated) | n
CN1C(C(=O)NC2CCCCC2)=CC(c2ccc(F)cc2)=NS1(=O)=O | n
Cn1c(=O)c(=O)n(C)c2cc(S(=O)(=O)CCC(=O)NCc3ccccc3)ccc21 | n
O=C(Oc1ccc(Oc2ccccc2)cc1)c1cccc([N+](=O)[O-])c1 | n
CS(=O)(=O)C1=NN2C(=N)/C(=C\c3ccco3)C(=O)N=C2S1 | n
COc1ccc(-n2c(SCC(=O)NCCC3=CCCCC3)nc3n[nH]c(C)c3c2=N)cc1 | n
CCN1C(=O)c2ccccc2S(=O)(=O)c2ccc(C(=O)NCCN3CCCCCC3)cc21 | n
COc1ccccc1/C=C1\N=C(c2ccco2)OC1=O | n
COc1cccc(OCC(=O)Nc2cccc(C(=O)O)c2C)c1 | n
COc1cc(CNc2ccccc2SC)ccc1O | n
CC(C)C(=O)O/N=C(\N)c1ccccc1 | n
CC[N+]1(CC(O)COc2ccc(Br)cc2Br)CCOCC1 (configuration not stated) | n
COc1ccc(OC)c(Nc2nc3cc(C)ccc3cc2C)c1 | n
CSc1nsc2nc(=O)c(/C=C3\C=CC(=O)C(O)=C3)c(N)n12 | -4.5
COc1ccc(OC)c(/C=C2/SC(=S)N(CC(=O)O)C2=O)c1 | n
